# Inconclusive results are not listed. Active and inactive are the calls of the source. Calls follow the shape of the dose curve; as a rule, active = well fitted inhibition curve with a large enough effect; inconclusive = small, poorly fitted or top-dose-only effect; inactive = no such curve, though single readings can be large or run the other way.
# Assay: InCell qHTS Assay for Inhibitors of the mTORC1 Signaling Pathway in MEF (Tsc2-/-, p53-/-) Cells: Hit Validation;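 also: phospho-S6 Ser235/236 signal normalized to propidium iodide cell count per well; nearly all actives have a fitted effect of over 75% in size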
# Conditions: phospho-rpS6 immunofluorescence, 24 h; activity change, negative = inhibition: at 38.3 µM (top of the series)
# Potency is read from the fitted curve at half-maximal effect.
Compound,"activity change, negative = inhibition",Potency
O=C(CCCn1c(=O)c2ccccc2n(Cc2cccc(Cl)c2)c1=O)NCCc1ccc(Cl)cc1,-100%,–
Cn1nnnc1SCCCNCc1ccccc1OCc1ccc(Cl)cc1,-12.8%,–
Cc1ccc(NC(=O)Cn2cc(C(=O)C3CCCCC3)c3ccccc32)cc1,-100%,–
Cc1ccc(N(CC(O)Cn2c3ccccc3c3ccccc32)S(=O)(=O)c2ccc(F)cc2)cc1 (configuration not stated),-64.5%,–
CCc1ccc(OCC(=O)Nc2ccc3oc(-c4ccc(OC)cc4)nc3c2)cc1,-100%,–
COc1ccc(N(Cc2ccccc2)C(=O)c2nc(S(C)(=O)=O)ncc2Cl)cc1,–,3.69 µM (active)
O=C(CCn1cnc2onc(-c3ccc(F)cc3)c2c1=O)Nc1ccc(F)c(Cl)c1,-100%,–
Cc1ccc(NC(=O)Nc2cccs2)c(C)c1,-100%,–
Cc1ccc(-n2ncc(C(=O)NCCCN3CCc4ccccc4C3)c2C2CCN(C(=O)OC(C)(C)C)CC2)c(C)c1,-100%,–
COc1ccccc1-c1noc(CSc2nc3ccc(C)cc3[nH]2)n1,-100%,–
Cc1ccccc1NC(=O)c1sc2nc3c(cc2c1N)CCCC3,-100%,–
Cc1ccc(S(=O)(=O)c2nnn3c2nc(NC2CCCCC2)c2sccc23)cc1C,-100%,–
COc1cccc(C(=O)Nc2ccc(-c3cc(C(F)(F)F)nn3-c3ccccc3)cc2)c1,-100%,–
CCCCS(=O)(=O)c1oc(-c2ccc(F)cc2)nc1S(=O)(=O)c1ccccc1,–,2.07 µM (active)
CCC(C)S(=O)(=O)c1oc(-c2ccc(F)cc2)nc1S(=O)(=O)c1ccc(F)cc1 (configuration not stated),–,1.47 µM (active)
CCCN1C(=O)C(Cc2nc3ccccc3c(=O)n2CC)c2cc(Br)ccc21 (configuration not stated),-100%,–
CCc1ccc(NC(=O)Cn2c(=O)n(-c3ccc(OC)cc3)c(=O)c3ccc(C(=O)NCc4ccc(C)cc4)cc32)cc1,–,13.1 µM (active)
Cc1cccc(N(CC(=O)NCCSc2ccc(Cl)cc2)S(=O)(=O)c2ccccc2)c1C,-100%,–
CC1=C(C(=O)Nc2ccc(C)cc2C)C(c2cc(Br)ccc2F)n2ncc(C(=O)Nc3ccc(C)cc3)c2N1 (configuration not stated),–,14.7 µM (active)

Compound,"activity change, negative = inhibition",Potency
O=C(NCc1ccc(Cl)cc1)C(=O)NCC(c1cccs1)S(=O)(=O)c1ccc(Cl)cc1 (configuration not stated),-100%,–
COC(=O)c1ccccc1NC(=O)CSc1n[nH]c(CC(C)C)n1,-100%,–
CCc1ccc(S(=O)(=O)N(C(=O)c2ccncc2)c2ccc3oc(C)c(C(=O)OC)c3c2)cc1,-100%,–
CCOC(=O)c1c(C)[nH]c(CCC(=O)Nc2cc(C)ccc2OC)c1C,-100%,–
COc1ccccc1C1C=C(c2ccc(Cl)cc2)Nc2nc(-c3ccc(Cl)cc3)nn21 (configuration not stated),-100%,–
CCCN1C(=O)C(O)(CC(=O)c2ccc(CC)cc2)c2ccccc21 (configuration not stated),-100%,–
CC(C)N(C(=O)Cn1cc(S(=O)(=O)Cc2ccc(Cl)cc2)c2ccccc21)C(C)C,-100%,–
COc1ccc(S(=O)(=O)N(C(=O)c2ccncc2)c2ccc3oc(C)c(C(C)=O)c3c2)cc1,-100%,–
Cc1ccc(-c2noc(CCC(=O)N(C)c3ccccc3F)n2)cc1,-100%,–
COc1ccc(S(=O)(=O)NCCc2csc3nc(-c4ccc(Cl)cc4)nn23)cc1C,-100%,–
CCCCC1CCC(C(=O)N2CC(=O)Nc3ccc(Cl)cc3C2c2ccc(F)cc2)CC1 (configuration not stated),-100%,–
Cc1ccccc1NC(=O)Cn1cc(C(=O)c2cccs2)c2ccccc21,-100%,–
COc1cc(C)ccc1OCCn1c(-c2ccc(Cl)cc2)nc2ccccc2c1=O,-100%,–
Cc1ccc(-c2nnc(C3CCN(S(=O)(=O)c4ccc(C)c(C)c4)CC3)o2)cc1,-100%,–
CCOC(=O)c1ccc(N2C(=O)c3n[nH]c(-c4cccs4)c3C2c2cccc(F)c2)cc1 (configuration not stated),-100%,–
CCCCOc1ccccc1C1CC(=O)Nc2ccc3ccccc3c21 (configuration not stated),-100%,–
COc1cc(Br)ccc1C1C(C(=O)Nc2ccc(C)cc2C)=C(C)Nc2nnnn21 (configuration not stated),-100%,–
CCOC(=O)c1c(NC(=O)c2nc(S(C)(=O)=O)ncc2Cl)sc(C(C)=O)c1C,–,3.69 µM (active)

# — PubChem BioAssay AID651791 (National Center for Advancing Translational Sciences (NCATS), 2012)
